The record followed here is PMC11006913.

What all share (experiment): PBM; 200 nM protein, PBS
Common to all, as to conditions: dsDNA, one strand shown

The target of experiment [1] is HESX1 (Homo sapiens, UniProt Q9UBX0 95-180, R165K).
Experiment [2] concerns the target SHOX (Homo sapiens, UniProt O15266 103-189).
The target in the next experiment is ALX4 (Homo sapiens, UniProt Q9H161 200-286, Q225E).
In experiment [3] the target is HESX1 (Homo sapiens, UniProt Q9UBX0 95-180).
Another experiment deals with MSX2 (Homo sapiens, UniProt P35548 130-214, R199I).
Experiment [4] deals with ALX1 (Homo sapiens, UniProt Q15699 118-204, L144V).
Experiment [5] addresses ALX3 (Homo sapiens, UniProt O95076 139-225, N203Q).
In experiment [6] the target is SHOX (Homo sapiens, UniProt O15266 103-189, R173C).
Experiment [7] deals with ALX1 (Homo sapiens, UniProt Q15699 118-204, L144R).
Experiment [8] concerns the target ALX3 (Homo sapiens, UniProt O95076 139-225).
Experiment [9] concerns the target PROP1 (Homo sapiens, UniProt O75360 56-141).
The target of experiment [10] is HESX1 (Homo sapiens, UniProt Q9UBX0 95-180, R109Q).
The target of experiment [11] is PROP1 (Homo sapiens, UniProt O75360 56-141, R99H).
In experiment [12] the target is ALX3 (Homo sapiens, UniProt O95076 139-225, L168Q).
Experiment [13] deals with HESX1 (Homo sapiens, UniProt Q9UBX0 95-180, P111T).
Experiment [14] has as its target ALX3 (Homo sapiens, UniProt O95076 139-225, L168V).
The target in experiment [15] is PROP1 (Homo sapiens, UniProt O75360 56-141, F88S).
Experiment [16] concerns the target HESX1 (Homo sapiens, UniProt Q9UBX0 95-180, F115L).
For experiment [17], the target named is ALX1 (Homo sapiens, UniProt Q15699 118-204).
Experiment [18] has as its target ALX3 (Homo sapiens, UniProt O95076 139-225, N203S).

Chain of PROP1 (Homo sapiens, UniProt O75360 56-141, F88S) (O75360 56-141 F88S): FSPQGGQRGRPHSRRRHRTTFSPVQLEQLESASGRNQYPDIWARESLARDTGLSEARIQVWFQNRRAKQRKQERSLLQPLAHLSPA
Chain of ALX1 (Homo sapiens, UniProt Q15699 118-204) (Q15699 118-204): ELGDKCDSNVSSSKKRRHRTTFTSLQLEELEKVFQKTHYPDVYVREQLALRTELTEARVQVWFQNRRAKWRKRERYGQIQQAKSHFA
Chain of HESX1 (Homo sapiens, UniProt Q9UBX0 95-180, R109Q) (Q9UBX0 95-180 R109Q): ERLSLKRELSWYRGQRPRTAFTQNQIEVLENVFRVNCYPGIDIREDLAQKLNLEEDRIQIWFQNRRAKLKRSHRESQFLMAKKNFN
Chain of ALX3 (Homo sapiens, UniProt O95076 139-225, N203S) (O95076 139-225 N203S): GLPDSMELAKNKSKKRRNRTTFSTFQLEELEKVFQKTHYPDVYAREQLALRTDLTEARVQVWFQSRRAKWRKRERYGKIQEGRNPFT
Chain of HESX1 (Homo sapiens, UniProt Q9UBX0 95-180) (Q9UBX0 95-180): as the sequence (Q9UBX0 95-180 R109Q) above, with Q15R counted along it
Chain of ALX1 (Homo sapiens, UniProt Q15699 118-204, L144V) (Q15699 118-204 L144V): as the sequence (Q15699 118-204) above, with L27V counted along it
Chain of SHOX (Homo sapiens, UniProt O15266 103-189) (O15266 103-189): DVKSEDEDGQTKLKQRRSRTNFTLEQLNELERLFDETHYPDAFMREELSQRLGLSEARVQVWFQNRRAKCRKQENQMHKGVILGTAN
Chain of HESX1 (Homo sapiens, UniProt Q9UBX0 95-180, R165K) (Q9UBX0 95-180 R165K): as the sequence (Q9UBX0 95-180 R109Q) above, with Q15R, R71K counted along it
Chain of MSX2 (P35548 130-214 R199I): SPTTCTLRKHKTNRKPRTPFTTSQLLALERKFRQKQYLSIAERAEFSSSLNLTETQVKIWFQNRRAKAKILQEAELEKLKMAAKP
Chain of ALX3 (Homo sapiens, UniProt O95076 139-225, L168V) (O95076 139-225 L168V): as the sequence (O95076 139-225 N203S) above, with L30V, S65N counted along it
Chain of ALX3 (Homo sapiens, UniProt O95076 139-225, L168Q) (O95076 139-225 L168Q): as the sequence (O95076 139-225 N203S) above, with L30Q, S65N counted along it
Chain of HESX1 (Homo sapiens, UniProt Q9UBX0 95-180, P111T) (Q9UBX0 95-180 P111T): as the sequence (Q9UBX0 95-180 R109Q) above, with Q15R, P17T counted along it
Chain of ALX3 (Homo sapiens, UniProt O95076 139-225, N203Q) (O95076 139-225 N203Q): as the sequence (O95076 139-225 N203S) above, with S65Q counted along it
Chain of PROP1 (Homo sapiens, UniProt O75360 56-141, R99H) (O75360 56-141 R99H): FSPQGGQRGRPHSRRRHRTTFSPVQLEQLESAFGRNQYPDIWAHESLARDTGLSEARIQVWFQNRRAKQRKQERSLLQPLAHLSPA
Chain of PROP1 (Homo sapiens, UniProt O75360 56-141) (O75360 56-141): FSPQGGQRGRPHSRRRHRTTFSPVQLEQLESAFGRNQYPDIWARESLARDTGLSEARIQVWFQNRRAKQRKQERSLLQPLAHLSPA
Chain of HESX1 (Homo sapiens, UniProt Q9UBX0 95-180, F115L) (Q9UBX0 95-180 F115L): as the sequence (Q9UBX0 95-180 R109Q) above, with Q15R, F21L counted along it
Chain of SHOX (Homo sapiens, UniProt O15266 103-189, R173C) (O15266 103-189 R173C): as the sequence (O15266 103-189) above, with R71C counted along it
Chain of ALX3 (Homo sapiens, UniProt O95076 139-225) (O95076 139-225): as the sequence (O95076 139-225 N203S) above, with S65N counted along it
Chain of ALX4 (Q9H161 200-286 Q225E): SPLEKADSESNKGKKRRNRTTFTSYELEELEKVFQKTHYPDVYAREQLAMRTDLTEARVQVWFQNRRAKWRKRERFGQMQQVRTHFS
Chain of ALX1 (Homo sapiens, UniProt Q15699 118-204, L144R) (Q15699 118-204 L144R): as the sequence (Q15699 118-204) above, with L27R counted along it

Consider CCAATTAA, for which the binding signal with HESX1 [1] was 13.6 upbm affinity estimate (log intensity, higher = more binding, comparable within an allelic series); in the experiment with SHOX [2], 12.7 upbm affinity estimate (log intensity, higher = more binding, comparable within an allelic series); with ALX4, 14.1 upbm affinity estimate (log intensity, higher = more binding, comparable within an allelic series); in the experiment with HESX1 [3], 13.5 upbm affinity estimate (log intensity, higher = more binding, comparable within an allelic series); in the experiment with MSX2 it was 13.3 upbm affinity estimate (log intensity, higher = more binding, comparable within an allelic series); with ALX1 [4], 12.2 upbm affinity estimate (log intensity, higher = more binding, comparable within an allelic series). The binding signal is 8.51 upbm affinity estimate (log intensity, higher = more binding, comparable within an allelic series) in the experiment with ALX3 [5]; 10.3 upbm affinity estimate (log intensity, higher = more binding, comparable within an allelic series) in the experiment with SHOX [6]; 11.9 upbm affinity estimate (log intensity, higher = more binding, comparable within an allelic series) with ALX1 [7]; 12.9 upbm affinity estimate (log intensity, higher = more binding, comparable within an allelic series) with ALX3 [8]; 12 upbm affinity estimate (log intensity, higher = more binding, comparable within an allelic series) in the experiment with PROP1 [9]; 10.8 upbm affinity estimate (log intensity, higher = more binding, comparable within an allelic series) in the experiment with HESX1 [10]. The binding signal with PROP1 [11] is 12.2 upbm affinity estimate (log intensity, higher = more binding, comparable within an allelic series); with ALX3 [12], 11.2 upbm affinity estimate (log intensity, higher = more binding, comparable within an allelic series); with HESX1 [13], 12.2 upbm affinity estimate (log intensity, higher = more binding, comparable within an allelic series); in the experiment with ALX3 [14], 10.8 upbm affinity estimate (log intensity, higher = more binding, comparable within an allelic series); with PROP1 [15], 7.84 upbm affinity estimate (log intensity, higher = more binding, comparable within an allelic series); with HESX1 [16], 8.43 upbm affinity estimate (log intensity, higher = more binding, comparable within an allelic series). Also, the binding signal with ALX1 [17] was 12.8 upbm affinity estimate (log intensity, higher = more binding, comparable within an allelic series); with ALX3 [18] it was 8.7 upbm affinity estimate (log intensity, higher = more binding, comparable within an allelic series).
ACAATTAA: the binding signal was 12.1 upbm affinity estimate (log intensity, higher = more binding, comparable within an allelic series) in the experiment with HESX1 [1]; 11.6 upbm affinity estimate (log intensity, higher = more binding, comparable within an allelic series) with SHOX [2]; 12.9 upbm affinity estimate (log intensity, higher = more binding, comparable within an allelic series) with ALX4; 12.2 upbm affinity estimate (log intensity, higher = more binding, comparable within an allelic series) in the experiment with HESX1 [3]; 12.8 upbm affinity estimate (log intensity, higher = more binding, comparable within an allelic series) in the experiment with MSX2; 11.4 upbm affinity estimate (log intensity, higher = more binding, comparable within an allelic series) with ALX1 [4]. Moreover, the binding signal in the experiment with ALX3 [5] was 8.46 upbm affinity estimate (log intensity, higher = more binding, comparable within an allelic series); in the experiment with SHOX [6] it was 9.44 upbm affinity estimate (log intensity, higher = more binding, comparable within an allelic series); in the experiment with ALX1 [7], 11.1 upbm affinity estimate (log intensity, higher = more binding, comparable within an allelic series); with ALX3 [8], 12.3 upbm affinity estimate (log intensity, higher = more binding, comparable within an allelic series); with PROP1 [9], 11.2 upbm affinity estimate (log intensity, higher = more binding, comparable within an allelic series); with HESX1 [10], 8.86 upbm affinity estimate (log intensity, higher = more binding, comparable within an allelic series). Further, the binding signal is 11.1 upbm affinity estimate (log intensity, higher = more binding, comparable within an allelic series) with PROP1 [11]; 10.4 upbm affinity estimate (log intensity, higher = more binding, comparable within an allelic series) in the experiment with ALX3 [12]; 10.8 upbm affinity estimate (log intensity, higher = more binding, comparable within an allelic series) in the experiment with HESX1 [13]; 9.93 upbm affinity estimate (log intensity, higher = more binding, comparable within an allelic series) with ALX3 [14]; 7.71 upbm affinity estimate (log intensity, higher = more binding, comparable within an allelic series) with PROP1 [15]; 7.77 upbm affinity estimate (log intensity, higher = more binding, comparable within an allelic series) in the experiment with HESX1 [16]. Besides, the binding signal is 12 upbm affinity estimate (log intensity, higher = more binding, comparable within an allelic series) with ALX1 [17] and 8.59 upbm affinity estimate (log intensity, higher = more binding, comparable within an allelic series) with ALX3 [18].
Consider TATTAGAA, for which the binding signal was 8 upbm affinity estimate (log intensity, higher = more binding, comparable within an allelic series) with HESX1 [1]; 8.34 upbm affinity estimate (log intensity, higher = more binding, comparable within an allelic series) with HESX1 [3]; 7.87 upbm affinity estimate (log intensity, higher = more binding, comparable within an allelic series) with HESX1 [13].
Turning to CAATTAAG, the binding signal in the experiment with HESX1 [1] was 13 upbm affinity estimate (log intensity, higher = more binding, comparable within an allelic series); with SHOX [2], 12.3 upbm affinity estimate (log intensity, higher = more binding, comparable within an allelic series); with ALX4, 13.4 upbm affinity estimate (log intensity, higher = more binding, comparable within an allelic series); in the experiment with HESX1 [3], 12.9 upbm affinity estimate (log intensity, higher = more binding, comparable within an allelic series); with MSX2, 12.8 upbm affinity estimate (log intensity, higher = more binding, comparable within an allelic series); with ALX1 [4] it was 11.7 upbm affinity estimate (log intensity, higher = more binding, comparable within an allelic series). The binding signal is 8.48 upbm affinity estimate (log intensity, higher = more binding, comparable within an allelic series) with ALX3 [5]; 10.1 upbm affinity estimate (log intensity, higher = more binding, comparable within an allelic series) with SHOX [6]; 11.4 upbm affinity estimate (log intensity, higher = more binding, comparable within an allelic series) in the experiment with ALX1 [7]; 12.5 upbm affinity estimate (log intensity, higher = more binding, comparable within an allelic series) with ALX3 [8]; 11.6 upbm affinity estimate (log intensity, higher = more binding, comparable within an allelic series) in the experiment with PROP1 [9]; 9.81 upbm affinity estimate (log intensity, higher = more binding, comparable within an allelic series) in the experiment with HESX1 [10]. Also, the binding signal was 11.8 upbm affinity estimate (log intensity, higher = more binding, comparable within an allelic series) with PROP1 [11]; 10.7 upbm affinity estimate (log intensity, higher = more binding, comparable within an allelic series) in the experiment with ALX3 [12]; 11.7 upbm affinity estimate (log intensity, higher = more binding, comparable within an allelic series) in the experiment with HESX1 [13]; 10.2 upbm affinity estimate (log intensity, higher = more binding, comparable within an allelic series) with ALX3 [14]; 7.75 upbm affinity estimate (log intensity, higher = more binding, comparable within an allelic series) in the experiment with PROP1 [15]; 7.88 upbm affinity estimate (log intensity, higher = more binding, comparable within an allelic series) with HESX1 [16]. The binding signal with ALX1 [17] is 12.3 upbm affinity estimate (log intensity, higher = more binding, comparable within an allelic series); with ALX3 [18], 8.56 upbm affinity estimate (log intensity, higher = more binding, comparable within an allelic series).
Turning to GTAATTGA, the binding signal was 12.5 upbm affinity estimate (log intensity, higher = more binding, comparable within an allelic series) with HESX1 [1]; 11.9 upbm affinity estimate (log intensity, higher = more binding, comparable within an allelic series) in the experiment with SHOX [2]; 12.8 upbm affinity estimate (log intensity, higher = more binding, comparable within an allelic series) with ALX4; 12.6 upbm affinity estimate (log intensity, higher = more binding, comparable within an allelic series) with HESX1 [3]; 12.5 upbm affinity estimate (log intensity, higher = more binding, comparable within an allelic series) with MSX2; 11.7 upbm affinity estimate (log intensity, higher = more binding, comparable within an allelic series) with ALX1 [4]. In addition, the binding signal is 8.3 upbm affinity estimate (log intensity, higher = more binding, comparable within an allelic series) with ALX3 [5]; 9.41 upbm affinity estimate (log intensity, higher = more binding, comparable within an allelic series) with SHOX [6]; 11.2 upbm affinity estimate (log intensity, higher = more binding, comparable within an allelic series) with ALX1 [7]; 12.4 upbm affinity estimate (log intensity, higher = more binding, comparable within an allelic series) with ALX3 [8]; 11.3 upbm affinity estimate (log intensity, higher = more binding, comparable within an allelic series) in the experiment with PROP1 [9]; 8.99 upbm affinity estimate (log intensity, higher = more binding, comparable within an allelic series) with HESX1 [10]. In addition, the binding signal with PROP1 [11] was 11.5 upbm affinity estimate (log intensity, higher = more binding, comparable within an allelic series); with ALX3 [12], 10.4 upbm affinity estimate (log intensity, higher = more binding, comparable within an allelic series); with HESX1 [13], 11 upbm affinity estimate (log intensity, higher = more binding, comparable within an allelic series); in the experiment with ALX3 [14] it was 9.76 upbm affinity estimate (log intensity, higher = more binding, comparable within an allelic series); with PROP1 [15], 7.49 upbm affinity estimate (log intensity, higher = more binding, comparable within an allelic series); in the experiment with HESX1 [16], 7.6 upbm affinity estimate (log intensity, higher = more binding, comparable within an allelic series). The binding signal in the experiment with ALX1 [17] is 12.3 upbm affinity estimate (log intensity, higher = more binding, comparable within an allelic series); in the experiment with ALX3 [18] it was 8.44 upbm affinity estimate (log intensity, higher = more binding, comparable within an allelic series).
